Assay results: PubChem BioAssay AID504332 (National Center for Advancing Translational Sciences (NCATS), 2011)
Out of some 350,000 compounds screened, about 31,000 (8.9%) were called active. Another 15% or so got no clear call; they are omitted. Calls follow the shape of the dose curve; as a rule, active = well fitted inhibition curve with a large enough effect; inconclusive = small, poorly fitted or top-dose-only effect; inactive = no such curve, though single readings can be large or run the other way. Many of the other results were omitted from the sample, so actives are more common in it than they were.

target: Histone-lysine N-methyltransferase EHMT2 (Homo sapiens) (UniProt Q96KQ7); assay: qHTS Assay for Inhibitors of Histone Lysine Methyltransferase G9a; conditions: G9a H3K9 monomethylation, AlphaScreen, 2 h; series mostly up to 59 µM; also: nearly all actives have a fitted effect of over 75% in size
Procedure, shortened: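 Enzyme 20 nM + cpd, 15 min RT; add b-H3K9 pep 500 nM / SAM 20 uM; 2 h RT; anti-H3K9me1 Ab 0.5 ug/mL + SA donor / anti-rabbit acceptor beads 20 ug/mL each, 10 min; AlphaScreen read.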
% is scaled to controls: 0 for no effect and ±100 for the full control effect; potency is read from the fitted curve at half-maximal effect.

Chain of Histone-lysine N-methyltransferase EHMT2 (Homo sapiens) (Q96KQ7 913-1193 limits assumed): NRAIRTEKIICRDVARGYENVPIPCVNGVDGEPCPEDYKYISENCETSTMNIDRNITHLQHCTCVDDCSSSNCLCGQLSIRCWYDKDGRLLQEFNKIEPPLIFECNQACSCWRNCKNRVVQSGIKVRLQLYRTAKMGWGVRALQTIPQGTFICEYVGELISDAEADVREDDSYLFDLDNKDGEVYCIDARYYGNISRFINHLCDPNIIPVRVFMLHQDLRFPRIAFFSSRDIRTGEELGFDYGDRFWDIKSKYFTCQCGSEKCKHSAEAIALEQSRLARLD

Potency, active:
CC1CN(c2cc(=O)n(-c3cccc(Br)c3)c(=O)[nH]2)CC(C)O1 (stereo not drawn) 44.7 µM, O=C(CN1CCSCC1)N/N=C/c1ccc(F)cc1F 15.8 µM, Cn1c(CNc2nc(-c3ccccc3)cs2)nnc1SCC(=O)c1ccccc1 39.8 µM, CC(C)Oc1ccc(Cc2n[nH]c(=S)n2Cc2ccccc2)cc1Cl 8.91 µM, COc1ccc(OCC(=O)NNC(=O)c2ccc(-c3ccccc3)cc2)cc1 79.4 µM, Cc1cccc(C(=O)N2CCCC(Nc3ccc(C(C)C)cc3)C2)n1 (stereo not drawn) 56.2 µM, Cn1c2ccccc2c2cc(/C=C(\NC(=O)c3ccccc3)C(=O)NCC(=O)O)ccc21 50.1 µM, Fc1ccc(-c2ccc(-c3nn4c(-c5ccco5)nnc4s3)o2)cc1 15.8 µM, COc1ccccc1OCCNc1cc(N2CCOCC2)ccc1[N+](=O)[O-] 39.8 µM, Cc1ccc(NC(=O)c2cc(-c3ccc(C)o3)nc3ccccc23)nc1 2.24 µM, Cn1c(SCC(=O)N/N=C/c2ccc(O)c(O)c2)nc2ccccc21 17.8 µM, COc1ccc(F)cc1S(=O)(=O)NCC(c1ccc2c(c1)OCO2)N1CCN(C)CC1 (stereo not drawn) 50.1 µM, COc1ncnc2c1N=C1CC(C)(C)CC(N)=C1S2 3.16 µM, Cc1c(C)c(C)c2[nH]c(=S)[nH]c2c1C 1.12 µM, Cc1cc(C)n(-c2nc(O)cc(=O)[nH]2)n1 4.47 µM, O=C(c1cccnc1)N(c1cc2sc(=O)oc2c2ccccc12)S(=O)(=O)c1ccccc1 1.12 µM, COc1cc(/C=N/n2c(C)n[nH]c2=S)ccc1OCc1ccccc1 2.24 µM, CCn1cc(C(=O)N2CC=C(c3ccccc3)CC2)c(=O)c2ccc(C)nc21 79.4 µM, COc1ccc(C(=O)NNC(=S)NC(=O)c2ccccc2)cc1 22.4 µM

Potency, inactive:
COc1ccc(CC(=O)Nc2sc(Cc3ccccc3)c(C)c2C(N)=O)cc1, CC(C)C(=O)Nc1ccc(C(=O)NNC(=O)c2cccs2)cc1, CC1CCCCC1NC(=O)CCS(=O)(=O)c1ccc2c(c1)NC(=O)CO2 (stereo not drawn), CCOC(=O)c1cccc(NC(=O)c2cc(CN3CCCC3)on2)c1, Cc1[nH]c2ccccc2c1C(=O)CN1CC(C)CC(C)C1 (stereo not drawn), O=C(c1ccncc1)N1CCN(S(=O)(=O)c2cc(C(F)(F)F)cc(C(F)(F)F)c2)CC1, CC(=O)c1ccc(N2CCN(CC(=O)Nc3ccccc3N3CCOCC3)CC2)cc1, CCOC(=O)c1ccc(NC(=O)CCn2cnnn2)cc1, COc1cc(OC)c(NC(=O)c2c3c(nn2C)-c2ccccc2SC3)cc1Cl, COc1ccc(C(=O)NN2C(=O)C3C(c4ccccc4)C=CC(c4ccccc4)C3C2=O)cc1 (stereo not drawn), COc1ccc(/C=C(\C#N)C(=O)OCC(=O)N(C)C2CCS(=O)(=O)C2)cc1 (stereo not drawn), COc1ccc(-c2nnc(SCC(=O)c3cccs3)o2)c(OC)c1, CCN(CC)S(=O)(=O)c1ccc(N2CCOCC2)c(C(=O)O)c1, Cc1cccc(C2CC(=O)Oc3c2c(=O)n(C)c2ccccc32)c1 (stereo not drawn), CSc1nc(=O)c2c(n1C)NC(=O)CC2c1ccccc1OC(C)C (stereo not drawn), Cc1ccc(-c2cn3c(n2)sc2cc(C(=O)NCc4cccs4)ccc23)c(C)c1, COc1cc2c(cc1OC)C(c1cccc([N+](=O)[O-])c1)=NCC2, COc1ccc(-c2nnc(SCc3cccnc3)o2)cc1, CC(=O)N1CCCc2cc(S(=O)(=O)N3CCC(C(=O)NCc4ccc(F)cc4)CC3)ccc21, C=CCSc1ccc(S(=O)(=O)N2CCN(C)CC2)cn1, COc1cc(NC(=O)c2nn(-c3ccc(C)cc3)c(=O)c3c2c2ccccc2n3C)cc(OC)c1OC, CCc1ccc(Oc2coc3cc(O)ccc3c2=O)cc1, COc1ccc(OC)c(-c2csc(-c3c(N)c(C(=O)c4ccccc4)n4ccccc34)n2)c1, CC(C)Cn1c(N)c(C(=O)NCc2cccs2)c2nc3ccccc3nc21, C=CCn1c(CNC(=O)c2ccco2)nnc1SCC(=O)c1ccc(OC)cc1, COCCN1C(=O)C(=O)/C(=C(/O)c2ccc(S(=O)(=O)N3CCCCC3)cc2)C1c1ccc(OC)c(OC)c1 (stereo not drawn), Cc1nn(CC(=O)NC2CCCCC2)c(=O)c2cccn12, COC(=O)c1cccc(NC(=O)CSc2nc(C)cc(=O)[nH]2)c1, CCOC(=O)c1cccc(NS(=O)(=O)c2cn(C)c(C)n2)c1, CCOCCCn1c(SCC(=O)Nc2ccc(CC)cc2)nc2ccccc2c1=O, Fc1ccccc1Oc1ncnc2c1oc1ccccc12, Cc1ccc(NC(=O)CCCn2c(=O)c3cccn3c3ccccc32)cc1Cl, Cc1cc2c(cc1C)C(c1cccc(OC(C)C)c1)CC(=O)N2 (stereo not drawn), CC(=O)c1c(C)[nH]c(C(=O)OCC(=O)Nc2c(C)n(C)n(-c3ccccc3)c2=O)c1C, Oc1ccccc1-c1nc2ccc(Cl)cn2c1Nc1ccc2c(c1)OCCO2, COc1cccc2c1cc1c(=O)n(CC(=O)N3CCN(c4ccccc4)CC3)nc(C)n12, Cc1ccc(N2CCN(/N=C/c3cccs3)CC2)cc1, CCc1cccc(C)c1NS(=O)(=O)c1ccc(-c2cc(C)no2)s1, CC(=O)NC(CC(=O)Nc1cccc(S(=O)(=O)N2CCCC2)c1)c1ccccc1 (stereo not drawn), CCn1c(CNC(=O)c2ccc(OC)c(OC)c2)nnc1SCC(=O)Nc1ccccc1, CCC1C(=O)NCCN1C(=O)c1ccc2nc(Cc3ccc(OC)cc3)oc2c1 (stereo not drawn), NC1=NC(c2cc(F)cc(F)c2)n2c(nc3ccccc32)N1 (stereo not drawn), O=C(CN1C(=O)COc2ccc(S(=O)(=O)N3CCCCCC3)cc21)N1CCN(c2cccc(C(F)(F)F)c2)CC1, CCc1ccc(Sc2cc(C(=O)NCCCOC(C)C)c3ccccc3n2)cc1, COc1ccccc1NC(=O)C(C)OC(=O)c1ccc(-n2cnnn2)cc1 (stereo not drawn), CCOc1ccc(-n2c(SCC(=O)NCc3ccccc3)nc3n[nH]c(C)c3c2=N)cc1, O=C(CSc1nccn1Cc1ccc(Cl)cc1)NCc1ccccc1, Cc1nc(Nc2ccc3c(c2)OCCO3)c2nnn(Cc3ccccc3Cl)c2n1, Cc1ccc(C)c(NC(=S)NCC(c2cccnc2)N2CCOCC2)c1 (stereo not drawn), O=C(NC1CC1)c1ccc2c(c1)NC(=O)c1ccccc1S2, Cc1cc(=O)oc2c(C)c(OC(C)C(=O)NC3CCN(Cc4ccccc4)CC3)ccc12 (stereo not drawn), Cc1cccc(OCCSc2nc3ccc(NC(=O)COc4ccccc4C)cc3s2)c1, CN1/C(=C\C(=O)c2cccnc2Cl)C(C)(C)c2ccccc21, CCCCN1CC(c2nc3ccccc3n2CCCCOc2ccc(C)cc2C)CC1=O (stereo not drawn), CCCCC12CN3CC(C)(CN(C1)C3c1ccc(O)c(OC)c1)C2=O (stereo not drawn), O=C(Nc1c2c(nn1-c1ccc(F)cc1)CS(=O)C2)C12CC3CC(CC(C3)C1)C2 (stereo not drawn), Nc1c(N(CCCO)C(=O)C2CCCC2)c(=O)[nH]c(=O)n1Cc1ccccc1, NC(=O)C1CCN(C(=O)c2cn(-c3ccccc3)nc2-c2cccnc2)CC1, COc1ccccc1CNS(=O)(=O)c1cc(Br)cc2c1N(C(C)=O)C(C)C2 (stereo not drawn), CCSc1nc(-c2ccc(OC)cc2)cc(-c2ccc(OC)cc2)c1C#N, COc1ccc(OC)c(NC(=O)Cn2c(=O)n(Cc3ccccc3)c(=O)c3ccccc32)c1, O=S(=O)(NCCc1nnc2ccc(SCc3ccc(Cl)cc3Cl)nn12)c1ccccc1, CCOc1ccc(NC(=O)CN2CCN(CC(=O)Nc3ccc(OC)cc3)CC2)cc1

activity, negative = inhibition, inactive:
CCn1c(CNC(=O)c2ccco2)nnc1SCC(=O)Nc1cccc(F)c1 11.1% [at 102 µM], Cc1nnc(SCC(=O)Nc2cccc(N)c2)n1-c1ccccc1 10.8% [at 102 µM], CCN(CC(=O)Nc1c(F)cccc1F)C(=O)CN1c2cccc3cccc(c23)S1(=O)=O 5.18% [at 0.501 µM], Cc1c(NC(=O)CSc2nnc(-c3cccnc3)n2N)c(=O)n(-c2ccccc2)n1C 24.5% [at 12.7 µM], CCCCN1C(=O)/C(=C/C=C2/C=Cc3ccccc3N2CC)SC1=S 7.58% [at 102 µM], Cc1cccc(N2C(=O)CC(SC(N)=Nc3ccccc3)C2=O)c1 (stereo not drawn) -5.18% [at 102 µM], Cc1ccc(S(=O)(=O)N2CCC(C(=O)OCC(=O)N(C)c3ccccc3)CC2)cc1C -20.5% [at 102 µM], CCCCc1nc2cc(C(=O)NCCc3cnn(C)c3)ccc2o1 6.57% [at 102 µM], COc1cccc(N(C(=O)c2snc(C(N)=O)c2N)C(C(=O)NCC2CCCO2)c2c[nH]c3ccccc23)c1 (stereo not drawn) -48.6% [at 102 µM], O=C(NCCc1ccco1)C(=O)NCCC1CCCCN1S(=O)(=O)c1ccccc1 (stereo not drawn) 10.9% [at 0.501 µM], COC(=O)C1=CO[C@@H](O[C@@H]2O[C@H](CO)[C@@H](O)[C@H](O)[C@H]2O)C2C1C[C@H](O)[C@@H]2C (stereo partly drawn) 1.46% [at 2.33 µM], O=C(NCCc1ccc(F)cc1)c1ccc(S(=O)(=O)N2CCCCC2)cc1 -29.8% [at 102 µM], Cn1nccc1/C=N\NC(=O)c1ccc(Cl)cc1 19.2% [at 102 µM], CCN(CC)CCn1cnc2c1c(=O)[nH]c(=O)n2Cc1ccccc1 20.1% [at 2.33 µM], CCC(Cc1ccccc1)NC(=O)C1CCCCC1 (stereo not drawn) 10.6% [at 102 µM], COc1cc(OC)c(NC(=O)c2cnc(N3CCCC3)nc2C)cc1Cl -4.36% [at 12.7 µM]
